Over roughly 33,000 sequences, “e-score” has its median near -0.05; the highest 2% begin near 0.38. Many of the other results were omitted from the sample, so the highest values are more common in it than they were.

The target of this experiment is T1, SIX1-Q177R homeodomain (human, UniProt Q15475 108-198, Q177R).
T1 sequence: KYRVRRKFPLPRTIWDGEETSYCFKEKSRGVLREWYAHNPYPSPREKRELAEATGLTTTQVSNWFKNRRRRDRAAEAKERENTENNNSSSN
Description: universal protein binding microarray; Universal all-10-mer PBM (8x60K, AMADID 030236), 300 nM GST-tagged protein, Alexa Fluor 488 anti-GST; buffer, salt, pH and temperature not stated (as in Berger); high values mean tight binding. The settings on record: protein: ivt; tags: N-terminal GST; dsDNA, one strand shown. A digest of the protocol:
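After in vitro transcription/translation, GST-tagged homeodomains were quantified against a recombinant GST standard curve by anti-GST western blot. They were then placed in duplicate at 300 nM final concentration on universal 'all 10-mer' protein binding microarrays of 8×60K format.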
On to GCGAGTAC, for which the binding signal was found to be 0.175 ± 0.00781 E-score. For ACGTACAC, the binding signal amounted to 0.436 ± 0.00504 E-score. In the case of GGATACAA, the binding signal is 0.161 ± 0.00762 E-score. Next, CATCTGAC: 0.236 ± 0.0527 E-score. For CAGACACA the value was 0.19 ± 0.0525 E-score.

Turning to ACTTACAC, the binding signal was determined as 0.449 ± 0.0178 E-score.

As to CACGCGGG, the binding signal came out at 0.241 ± 0.00761 E-score. Regarding CACTGCAC, the binding signal was 0.223 ± 0.0117 E-score. Turning to AGTGTAAC, the binding signal was found to be 0.419 ± 0.0327 E-score. Next, CCCCCGGC: 0.2104 ± 0.00182 E-score; AGGGGACA: 0.179 ± 0.0364 E-score.

In the case of ACACTATG, the binding signal was 0.328 ± 0.0294 E-score. Next, CTGTGTCA: 0.256 ± 0.066 E-score. Next, AATACCCC: 0.185 ± 0.00616 E-score; CACCTCTA: 0.295 ± 0.0114 E-score. Next, GAGCGACA: 0.185 ± 0.0595 E-score; AGGACACT: 0.3795 ± 0.00235 E-score; ACTTAGGG: 0.181 ± 0.0198 E-score. As to AGTATCAG, the binding signal stood at 0.266 ± 0.0112 E-score. For ACGACCCC the value was 0.244 ± 0.0306 E-score; for AAGGTGCA, 0.222 ± 0.0217 E-score; for GACGACCC, 0.158 ± 0.0499 E-score. For CCCGCGCA the value was 0.176 ± 0.0199 E-score. For GGCGGGTA the value was 0.214 ± 0.0165 E-score; for AGGGGTAG, 0.269 ± 0.00879 E-score; for CACCGAGA, 0.276 ± 0.0313 E-score.

On to CCCGCGTA, for which the binding signal is 0.154 ± 0.0151 E-score. For ACCTAGTG the value was 0.232 ± 0.0203 E-score. Next, GGGTACAC: 0.443 ± 0.0111 E-score; CGTGTAGA: 0.379 ± 0.0134 E-score; GGCACCGA: 0.175 ± 0.0275 E-score. With CACGTGGA, the binding signal was determined as 0.243 E-score. Next, AATTACAC: 0.433 ± 0.0394 E-score.

Consider CACGTGTC, for which the binding signal was determined as 0.398 ± 0.00923 E-score. For CACGACGG the value was 0.182 ± 0.0214 E-score. Next, CCCTCACG: 0.165 ± 0.0328 E-score.

Consider ACGTGTAA, for which the binding signal came out at 0.413 ± 0.0225 E-score. Next, GACCTCAC: 0.161 ± 0.0365 E-score; GAGGTATA: 0.18 ± 0.0163 E-score; AACACGTC: 0.309 ± 0.0249 E-score.

On to ACACTAAT, for which the binding signal came to 0.333 ± 0.0159 E-score. For CACCTTAG the value was 0.286 ± 0.00858 E-score; for CCTAACAC, 0.404 ± 0.00657 E-score; for GGGGTATA, 0.274 ± 0.0131 E-score.

Take CCGCCGTA: the binding signal worked out at 0.164 ± 0.00253 E-score. Next, ACTCGGCA: 0.161 ± 0.0126 E-score. For ATTACACC the value was 0.479 ± 0.0126 E-score; for ACCGTGTG, 0.259 ± 0.0453 E-score; for CCCGCTGA, 0.159 ± 0.0401 E-score. For GCGTTACA the value was 0.201 ± 0.00911 E-score. Regarding CACTATAC, the binding signal is 0.261 ± 0.0244 E-score.

In the case of CACCAATG, the binding signal amounted to 0.222 ± 0.00267 E-score. Next, CACAGACA: 0.155 ± 0.0227 E-score. For TAGCACCA the value was 0.2242 ± 0.00214 E-score; for ATACCACC, 0.25 ± 0.00441 E-score. For ATACCAAC the value was 0.163 ± 0.00749 E-score.

On to CGTGTAAA, for which the binding signal was determined as 0.435 ± 0.0253 E-score. Next, AGTTAGGA: 0.153 ± 0.019 E-score; CTTGGGGA: 0.158 ± 0.0109 E-score; AGGCACAC: 0.203 ± 0.0019 E-score. For CGTGTCCA the value was 0.4 ± 0.0263 E-score; for AGGGTGCA, 0.265 ± 0.0337 E-score. On to AACTCACA, for which the binding signal was determined as 0.174 ± 0.0813 E-score. For CGCCGTGC the value was 0.188 ± 0.0146 E-score.

With ACTCTGAC, the binding signal was found to be 0.172 ± 0.00272 E-score.

Consider GCCCACCC, for which the binding signal was 0.229 ± 0.0369 E-score. In the case of ACCCGATA, the binding signal was found to be 0.237 ± 0.00872 E-score. For AATACCCT the value was 0.171 ± 0.00453 E-score; for ACCCTAGT, 0.269 ± 0.00753 E-score.

In the case of GTCGAGTA, the binding signal amounted to 0.1983 ± 0.00156 E-score. Next, AGAGACAC: 0.411 ± 0.00648 E-score; TGTTGAAA: 0.219 ± 0.0411 E-score. Next, GAGCACAC: 0.262 ± 0.0319 E-score; GAGACAAC: 0.1522 ± 0.00125 E-score. As to AGTACAAG, the binding signal stood at 0.205 ± 0.0236 E-score. For the sequence CCCTTTGC, the binding signal came out at 0.219 ± 0.0339 E-score.

Turning to ATAACACA, the binding signal was 0.2399 ± 0.00217 E-score. For CACGTACG the value was 0.167 ± 0.0161 E-score. As for GAATACAC, the binding signal worked out at 0.408 ± 0.0236 E-score. For CACTACCA the value was 0.227 ± 0.00878 E-score. As to ACTCCTGC, the binding signal came to 0.158 ± 0.00297 E-score. Regarding TACACCTA, the binding signal was determined as 0.47 ± 0.00841 E-score. Next, CCCCATAG: 0.209 ± 0.0311 E-score; CAGCGTTA: 0.187 ± 0.0162 E-score. For AACCCCGT the value was 0.174 ± 0.0274 E-score; for CCGGATAC, 0.262 ± 0.00585 E-score.

For the origin of these results see publication PMC10668032, “Altered binding affinity of SIX1-Q177R correlates with enhanced WNT5A and WNT pathway effector expression in Wilms tumor”.
